Screening data from PubChem.
Compounds with a hit are over-represented: about 7.9% of the library has one in this group of screens.
KB-V1 cytotox = KB-V1 MDR subline cytotoxicity. KB-V1 MDR cells viability, CellTiter-Glo, 72 h. Potency, µM (top dose mostly 46.1 µM), hits mostly cytotoxic. 3.4% of 400,000 active; further: on the % scale 0 is the no-effect control and ±100 the full control effect; nearly all actives have a fitted effect of over 60% in size
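Luminescent ATP read-out (CellTiter-Glo, 10 min) measures survival of drug-selected KB-V1 MDR cells after 72 h, 37 degrees C compound exposure. Medium: phenol-red-free DMEM, 10% FBS. Values from fitted concentration-response curves.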
KB-3-1 tox = KB-3-1 parental cell cytotoxicity; KB-3-1 viability, CellTiter-Glo ATP luminescence, 72 h; 1.4% of 400,000 active; Potency, µM (top dose mostly 46.1 µM), actives largely listed as cytotoxic; further: on the % scale 0 is the no-effect control and ±100 the full control effect; nearly all actives have a fitted effect of over 60% in size
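Parental KB-3-1 viability, qHTS format: 72 h compound exposure, 37 °C; CellTiter-Glo; media-only wells and DMSO plates as controls; concentration-effect fits on corrected data.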
SW480 rerep = induces DNA re-replication in SW480 colon adenocarcinoma cells; SW480 DNA re-replication, Hoechst DNA content imaging, 48 h; Potency, µM (titrated, usually from 46.1 µM), for the others: at the highest dose re-replication activation, hits mostly activators; 1.8% of 340,000 active; AID 624297; further: % of control where 0% means no effect; nearly all actives have a fitted effect of over 55% in size
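Per well, 250 cells were exposed to pinned compound for 48 hr. Nuclear DNA was visualised with Hoechst (40 min, 37 C) and total object intensity recorded by fluorescence scanning.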
HT1080-NT tox = kills 2HG-producing HT-1080-NT fibrosarcoma cells | AID 686970 | 1.6% of 360,000 active | HT-1080-NT fibrosarcoma viability, CellTiter-Glo ATP luminescence, 48 h | Potency, µM (series often up to 46.1 µM), inactives show top-dose activity, negative = less viability, usual class: cytotoxic;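 further: NT is the 2HG producing partner of a matched IDH1 knockdown line; 0% = DMSO-treated cells and -100% = media-only wells without cells; nearly all actives have a fitted effect of over 55% in size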
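A 48-hour cytotoxicity screen used HT-1080-NT cells plated 2 hours before compound delivery. ATP-based CellTiter-Glo luminescence measured viability, normalized to DMSO and no-cell controls.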
HT1080 IDH1KD tx = HT-1080 IDH1 knockdown cell toxicity (counter line). HT-1080 IDH1 knockdown viability, ATP luminescence, 48 h. AID 686971. Potency, µM (doses to about 46.1 µM), for inactives: at the top dose activity, negative = toxicity, most hits filed as cytotoxic. 2% of 360,000 active;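 further: 0% = DMSO wells and -100% = cell-free medium wells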
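% activity derives from luminescence (CellTiter-Glo), normalised to DMSO and no-cell wells. HT-1080-IDH1KD cells, 750/well, had 48 h compound exposure at 37 °C.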
MCF10A rereplic = induces DNA re-replication in MCF 10a normal breast cells. MCF 10A DNA re-replication, Hoechst nuclear intensity, 48 h. 2.9% of 350,000 active. Potency, µM (series often up to 46.1 µM), without a hit: top-dose activity, positive = re-replication, most hits filed as activators; further: % of control where 0% means no effect; nearly all actives have a fitted effect of over 50% in size
Numbers without * were called inactive; i = inactive; ? = inconclusive; nt = no result shown. The call rests on the fitted dose curve; in most records, active means well fitted curve in the direction sought with a large enough effect; inconclusive means small, poorly fitted or top-dose-only effect, or another doubt; inactive means no such curve, though single readings can be large; an effect the other way counts as inactive or inconclusive. Potency means the concentration at half of the fitted maximal effect.

SMILES	KB-V1 cytotox	KB-3-1 tox	SW480 rerep	HT1080-NT tox	HT1080 IDH1KD tx	MCF10A rereplic
O=C(COC(=O)c1cc([N+](=O)[O-])ccc1NCCO)NCc1cccs1	i	i	-40%	1%	15%	0.65µM*
COc1cccc(NC(=O)c2cc([N+](=O)[O-])ccc2NCc2cccnc2)c1	3.7µM*	i	9%	-28%	-22%	-1%
Cc1csc(=Nc2c(C)n(C)n(-c3ccccc3)c2=O)n1Cc1ccccc1	i	i	4%	3%	-6%	1%
COc1ccccc1CNc1nc2cc(-c3ccsc3)sc2c(=O)n1C	21µM*	?	nt	-27%	?	nt
O=C(Nc1ncc(Cc2cccc(Cl)c2)s1)c1cccs1	13µM*	?	14%	?	?	?
O=C(Cc1coc2cc(O)ccc12)NNC(=O)c1cccs1	?	i	14%	1%	-12%	?
CCCCOC(=O)c1ccc(Nc2ncnc3[nH]ncc23)cc1	i	i	nt	nt	nt	nt
CCCSc1nnc(NC(=O)Nc2ccccc2)s1	21µM*	?	?	-9%	0%	?
Cc1ccc(NC(=O)C2CCCN(S(=O)(=O)c3cccc4cccnc34)C2)c(C)c1 (configuration not stated)	i	i	nt	nt	nt	nt
CCOC(=O)c1ccc(-c2cccc(-c3cc(=O)oc4cc(OC)cc(OC)c34)c2)cc1	i	i	?	1%	8%	?
CCOc1ccc(S(=O)(=O)Nc2cccc(-c3ccc(N4CCCC4)nn3)c2)cc1	i	i	nt	nt	nt	nt
COc1cc(C=C2CN(C)C(=O)C2=O)ccc1O	i	i	nt	1%	7%	nt
CCOC(=O)c1ccccc1NC(=O)C1CCN(c2ncnc3sc(C)c(C)c23)CC1	23µM*	?	-10%	-5%	-6%	?
Cc1ccc(C(=O)NC(=S)N2CCN(c3ccccc3F)CC2)cc1	i	?	23µM*	0%	-8%	2%
COc1cc(/C=C2\SC(=S)N(CCC(=O)Nc3ccc(O)cc3)C2=O)cc(OC)c1OC	i	i	?	?	?	16µM*
C/C(=N\NC(N)=S)c1ccc(Cl)s1	6.5µM*	16µM*	?	0%	-10%	?
Cc1cc(C)n(-c2nc(NC(C)C)nc(NC(C)C)n2)n1	?	i	2.9µM*	-1%	0%	18%
CCN(C(=O)C(=O)Nc1ccc2nc3n(c(=O)c2c1)CCCCC3)c1ccc(F)cc1	i	i	nt	nt	nt	nt
COc1cc(N=c2ssnc2Cl)cc(OC)c1	i	i	?	-21%	-2%	?
Cn1c(=O)c2ccccc2n(Cc2ccccc2F)c1=O	?	i	-4%	-22%	-12%	23%
COc1ccc(Cl)cc1C(=O)NCc1nc(-c2cccc(C)c2)no1	i	i	nt	nt	nt	nt
O=C(CSCc1cccc(Br)c1)N/N=C/c1ccc2c(c1)OCO2	i	18µM*	?	-3%	-21%	?
CCN(CC)S(=O)(=O)c1ccc2c(c1)nc(CN(C)C(=O)Nc1cccc(Cl)c1)n2C	i	i	nt	nt	nt	nt
COc1cc(/C=N/NC(=O)/C(=C/c2ccccc2)CCO)ccc1O	i	i	?	11%	4%	-1%
CCOC(=O)c1c(NC(=O)COc2ccc(Cl)cc2C)sc(C(C)=O)c1C	i	i	nt	nt	nt	nt
SMILES	KB-V1 cytotox	KB-3-1 tox	SW480 rerep	HT1080-NT tox	HT1080 IDH1KD tx	MCF10A rereplic
N#Cc1c(N2CCOCC2)nc(-c2ccco2)c2c1CCCC2	i	i	?	-5%	-5%	?
CCOC(=O)c1[nH]c(C)c(C(=O)Nc2cccc(Cl)c2C)c1C	6.5µM*	5.8µM*	12µM*	11µM*	7.9µM*	8.2µM*
Cc1ccc(CNc2nc(C)nc3sc4c(c23)CCC4)cc1	8.2µM*	i	6%	3%	0%	18%
O=C(CSc1nnc(NC2CCCCC2)s1)Nc1ccc(N2CCOCC2)cc1	5.8µM*	i	-3%	0%	-26%	16%
CCOC(=O)c1cccc(NC(=O)CSc2nc3ccccc3c(=O)n2CCOC)c1	4.6µM*	i	-1%	4%	0%	25%
O=C(COc1ccc(F)cc1)Nc1ccc2nc(SCc3ccccc3)sc2c1	i	i	nt	nt	nt	nt
CC1(C)Cc2nc3oc4c(=O)n(CC(=O)Nc5cccc(Cl)c5)cnc4c3cc2CO1	i	i	18µM*	6%	8%	12%
COc1cc(N(C)C)c(OC)cc1/C=C1\Cc2ccccc2C1=O	i	i	nt	nt	nt	nt
Cc1nc2c(-c3ccccc3)c(C)nn2c(C)c1CC(=O)O	i	i	11%	-2%	-1%	15µM*
CCCCn1c(NC(=O)c2ccccc2Cl)c(C#N)c2nc3ccccc3nc21	?	?	16µM*	5.8µM*	9.2µM*	2.6µM*
Cc1ccc(C)c(N2CCN(C3CCCCC3NS(=O)(=O)c3ccccc3)CC2)c1 (configuration not stated)	i	16µM*	27%	9%	0%	?
CC(=O)c1cccc(NC(=O)C(C)n2c(=O)cc(-c3ccccc3)c3c(C)nn(C)c32)c1 (configuration not stated)	i	i	nt	nt	nt	nt
COc1ccc(C2Oc3ccccc3C3=C2C(c2cccs2)n2ncnc2N3)cc1 (configuration not stated)	5.8µM*	5.8µM*	?	?	8.2µM*	?
O=C(CC(=O)c1ccncc1)c1ccccc1	18µM*	i	-7%	4%	-2%	-3%
O=C(CCCn1c(=O)[nH]c2cc(Cl)ccc2c1=O)NC1CCCCCC1	21µM*	i	-2%	-4%	2%	0%
CCC(Oc1ccccc1)C(=O)Nc1ccc(OCc2cc(=O)n3ccc(C)cc3n2)cc1 (configuration not stated)	?	i	nt	nt	nt	nt
COc1ccc(CC2(CO)CCN(S(=O)(=O)c3c(C)nn(C)c3Cl)CC2)cc1	i	i	-32%	27%	3%	3%
CCOc1ccc(Nc2ccc(S(=O)(=O)N3CCOCC3)cc2[N+](=O)[O-])cc1	?	i	nt	-6%	-9%	nt
CSc1ccc(CNc2ncc(-c3ccccc3)n2C)cc1	i	?	nt	nt	nt	nt
